Active and inactive are the calls of the source.
What was measured:
[1] = target: Albumin (Bos taurus) (UniProt P02769); assay: bovine serum albumin binders on microarray, profiling panel, artefact control for SMM control protein annotation, biochemical, small-molecule microarray, Alexa647 label, 635/667 nm fluorescence (AID 1118); conditions: BSA-A647 binding, fluorescence 635 nm, higher = more signal;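 note: score merges 667 nm emission intensity and signal-to-noise per printed compound spot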
[2] = small-molecule microarray binders of probe aXIP, primary screen, biochemical, NeuroSMM set, 635/667 nm fluorescence (AID 1119); conditions: higher = more signal, called active from +8 up or from −8 down;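 note: probe is the protein aXip251-270 applied at 1 µg/mL to compound-printed slides; binding of probe to printed compounds measured as 667 nm fluorescence plus signal to noise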
[3] = small-molecule binders of probe aNOTCH3, primary screen, biochemical, small-molecule microarray, 635/667 nm fluorescence (AID 1120); conditions: higher = more signal;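 note: probe is a biotin-tagged antibody raised against NOTCH3 rather than NOTCH3 protein; score merges spot fluorescence near 667 nm with spot signal to noise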
[4] = small-molecule binders of probe aNOTCH2, primary screen, biochemical, small-molecule microarray, 635/667 nm fluorescence (AID 1121); conditions: higher = more signal;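 note: score merges feature fluorescence read at 667 nm with its signal to noise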
[5] = target: Carbonic anhydrase 2 (Homo sapiens) (UniProt P00918); assay: CAII small-molecule binders, profiling panel, biochemical, small-molecule microarray, Alexa647-labelled CAII (AID 1122); conditions: CAII-A647 binding fluorescence, higher = more signal
[6] = COS7 lysate on small-molecule microarray, probe aHis, 635 nm (AID 1123); conditions: COS7 cell lysate, fluorescence, higher = more signal;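 note: z-score combines 667nm fluorescence intensity with signal-to-noise per printed compound spot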
[7] = compound binding in COS7 lysate, probe aLAP1, primary screen, cell lysate, small-molecule microarray (AID 1124); conditions: probe aLAP1, fluorescence, higher = more signal;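 note: lysate comes from COS7 cells expressing LAP1 and is applied at 0.3 µg/mL; score merges spot fluorescence near 667 nm with signal-to-noise over triplicate slides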
[8] = test system: Sam68 (KHDRBS1); assay: Sam68 small-molecule binders, primary screen, biochemical, small-molecule microarray, 635 nm fluorescence (AID 1125); conditions: small-molecule microarray binding, higher = more signal;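 note: score merges 667 nm channel intensity with signal to noise over triplicate slides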
[9] = test system: Chordin-like protein 2 (CHRDL2); assay: CHRDL2 small-molecule binders, primary screen, biochemical, small-molecule microarray, 635 nm fluorescence (AID 1126); conditions: small-molecule microarray binding, fluorescence 635 nm; higher = more signal;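 note: printed compound slides probed with Chrdl2 protein at 4 µg/mL for 1 h at 4 C; score merges 667 nm emission intensity with signal to noise over three replicate slides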
[10] = target: Concanavalin-A (Canavalia ensiformis) (UniProt P02866); assay: ConA small-molecule binders, primary screen, artefact control for SMM control protein annotation, biochemical, small-molecule microarray, Alexa647 label, 635 nm (AID 1127); conditions: ConA-A647 binding fluorescence, higher = more signal;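 note: z combines 667 nm emission intensity with signal-to-noise across three replicate slides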
[11] = anti-His antibody binders, primary screen, artefact control for SMM control protein annotation, biochemical, small-molecule microarray, 635 nm fluorescence (AID 1128); conditions: anti-His Alexa647 antibody binding, higher = more signal;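 note: score merges feature fluorescence with signal-to-noise for each printed compound spot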
[12] = test system: Human papillomavirus type 1a E7 protein (residues 1-88); assay: HPV1a E7 small-molecule binders, primary screen, biochemical, small-molecule microarray, residues 1-88, 635 nm (AID 1129); conditions: small-molecule microarray binding, fluorescence 635 nm; higher = more signal
[13] = target: Focal adhesion kinase 1 (Homo sapiens) (UniProt Q05397); assay: small-molecule microarray binders of FAK, primary screen, biochemical, 635/667 nm fluorescence, BSA, DTT (AID 1130); conditions: PTK2 binding, 635 nm fluorescence, higher = more signal;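 note: composite of spot emission at 667 nm and signal to noise over triplicate slides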
[14] = test system: Fibrinogen (Alexa647-labelled); assay: fibrinogen binders on compound microarrays, profiling panel, artefact control for SMM control-protein annotation, biochemical, small-molecule microarray, 635/667 nm fluorescence (AID 1131); conditions: fibrinogen-A647 binding fluorescence, higher = more signal;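 note: z-score merges 667 nm fluorescence with per-spot signal-to-noise over triplicate slides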
[15] = target: Follistatin (Homo sapiens) (UniProt P19883); assay: follistatin binders on small-molecule microarrays, primary screen, biochemical, small-molecule microarray, 635/667 nm fluorescence (AID 1132); conditions: FST binding, 635 nm fluorescence, higher = more signal
[16] = target: Fibroblast growth factor 2 (Homo sapiens) (UniProt P09038); assay: FGF2 binders on small-molecule microarrays, primary screen, biochemical, small-molecule microarray, 635/667 nm fluorescence (AID 1133); conditions: small-molecule microarray binding, FGF2, fluorescence 635/667; higher = more signal
[17] = mitochondrial membrane potential change in A549 cells, profiling panel, cell-based, JC-1 fluorescence, basal, 24 h, 100 nL (AID 1138); conditions: higher = more signal;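 note: A549 lung adenocarcinoma cells under basal conditions with no added stimulus; test concentration not given here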
[18] = test system: Lefty1; assay: Lefty1 binders on small-molecule microarrays, primary screen, biochemical, small-molecule microarray, 635/667 nm fluorescence (AID 1139); conditions: small-molecule microarray binding, fluorescence 635/667; higher = more signal
[19] = test system: wheat germ agglutinin (Triticum aestivum), Alexa647-labelled; assay: wheat germ agglutinin binders on compound microarrays, profiling panel, artefact control for SMM control-protein annotation, biochemical, small-molecule microarray, 635/667 nm fluorescence (AID 1140); conditions: WGA-A647 binding, 635 nm fluorescence, higher = more signal;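 note: score merges 667 nm feature emission with signal to noise over triplicate slides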
[20] = target: Luciferin 4-monooxygenase (Photinus pyralis) (UniProt P08659); assay: firefly luciferase enzyme inhibitors, primary screen, biochemical, luminescence, purified enzyme, 2006 set (AID 1141); conditions: SteadyGlo luminescence, 30 min, higher = more signal, called active from +8 up or from −8 down;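 note: cell-free assay with purified firefly luciferase at 100 ng per well in PBS; test concentration not given here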
Sequence of Luciferin 4-monooxygenase (Photinus pyralis) (P08659 whole entry, looked up): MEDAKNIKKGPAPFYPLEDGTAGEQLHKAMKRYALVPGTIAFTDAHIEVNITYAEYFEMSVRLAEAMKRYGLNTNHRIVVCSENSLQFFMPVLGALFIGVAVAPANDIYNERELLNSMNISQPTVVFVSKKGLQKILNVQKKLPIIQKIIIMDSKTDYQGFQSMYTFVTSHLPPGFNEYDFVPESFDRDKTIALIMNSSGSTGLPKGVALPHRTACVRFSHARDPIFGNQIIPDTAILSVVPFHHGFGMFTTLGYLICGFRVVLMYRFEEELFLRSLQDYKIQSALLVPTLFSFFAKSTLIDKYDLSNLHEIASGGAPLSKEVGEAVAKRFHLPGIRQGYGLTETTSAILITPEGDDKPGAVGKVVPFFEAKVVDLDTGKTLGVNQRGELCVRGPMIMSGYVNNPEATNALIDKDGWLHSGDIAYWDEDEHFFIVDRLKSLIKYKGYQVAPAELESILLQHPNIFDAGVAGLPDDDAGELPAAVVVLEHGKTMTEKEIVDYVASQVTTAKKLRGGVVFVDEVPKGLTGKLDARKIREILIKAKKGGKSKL

Sequence of Albumin (Bos taurus) (P02769 whole entry, looked up): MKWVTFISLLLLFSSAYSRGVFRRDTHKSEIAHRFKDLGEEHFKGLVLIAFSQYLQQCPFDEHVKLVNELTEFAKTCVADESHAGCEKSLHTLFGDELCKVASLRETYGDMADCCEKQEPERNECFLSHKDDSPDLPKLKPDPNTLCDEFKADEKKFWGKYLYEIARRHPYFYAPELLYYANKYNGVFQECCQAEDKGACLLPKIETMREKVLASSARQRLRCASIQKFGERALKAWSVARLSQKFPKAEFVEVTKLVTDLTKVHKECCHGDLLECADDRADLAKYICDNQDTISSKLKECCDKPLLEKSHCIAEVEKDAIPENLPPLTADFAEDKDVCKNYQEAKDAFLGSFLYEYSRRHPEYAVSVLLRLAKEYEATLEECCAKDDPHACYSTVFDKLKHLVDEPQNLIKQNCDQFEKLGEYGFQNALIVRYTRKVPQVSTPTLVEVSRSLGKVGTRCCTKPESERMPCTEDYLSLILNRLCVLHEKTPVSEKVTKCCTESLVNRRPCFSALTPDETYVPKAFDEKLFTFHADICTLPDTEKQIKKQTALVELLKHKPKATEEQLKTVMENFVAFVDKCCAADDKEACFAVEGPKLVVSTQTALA
Sequence of Fibroblast growth factor 2 (Homo sapiens) (P09038 whole entry, looked up): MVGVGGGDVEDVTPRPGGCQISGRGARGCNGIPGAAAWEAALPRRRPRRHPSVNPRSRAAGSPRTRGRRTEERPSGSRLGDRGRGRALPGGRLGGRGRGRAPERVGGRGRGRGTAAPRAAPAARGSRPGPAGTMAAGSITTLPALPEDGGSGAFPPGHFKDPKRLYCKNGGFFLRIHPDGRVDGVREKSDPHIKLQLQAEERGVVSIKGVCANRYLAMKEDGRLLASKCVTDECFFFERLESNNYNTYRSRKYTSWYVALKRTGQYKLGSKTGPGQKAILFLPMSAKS
Sequence of Focal adhesion kinase 1 (Homo sapiens) (Q05397 whole entry, looked up): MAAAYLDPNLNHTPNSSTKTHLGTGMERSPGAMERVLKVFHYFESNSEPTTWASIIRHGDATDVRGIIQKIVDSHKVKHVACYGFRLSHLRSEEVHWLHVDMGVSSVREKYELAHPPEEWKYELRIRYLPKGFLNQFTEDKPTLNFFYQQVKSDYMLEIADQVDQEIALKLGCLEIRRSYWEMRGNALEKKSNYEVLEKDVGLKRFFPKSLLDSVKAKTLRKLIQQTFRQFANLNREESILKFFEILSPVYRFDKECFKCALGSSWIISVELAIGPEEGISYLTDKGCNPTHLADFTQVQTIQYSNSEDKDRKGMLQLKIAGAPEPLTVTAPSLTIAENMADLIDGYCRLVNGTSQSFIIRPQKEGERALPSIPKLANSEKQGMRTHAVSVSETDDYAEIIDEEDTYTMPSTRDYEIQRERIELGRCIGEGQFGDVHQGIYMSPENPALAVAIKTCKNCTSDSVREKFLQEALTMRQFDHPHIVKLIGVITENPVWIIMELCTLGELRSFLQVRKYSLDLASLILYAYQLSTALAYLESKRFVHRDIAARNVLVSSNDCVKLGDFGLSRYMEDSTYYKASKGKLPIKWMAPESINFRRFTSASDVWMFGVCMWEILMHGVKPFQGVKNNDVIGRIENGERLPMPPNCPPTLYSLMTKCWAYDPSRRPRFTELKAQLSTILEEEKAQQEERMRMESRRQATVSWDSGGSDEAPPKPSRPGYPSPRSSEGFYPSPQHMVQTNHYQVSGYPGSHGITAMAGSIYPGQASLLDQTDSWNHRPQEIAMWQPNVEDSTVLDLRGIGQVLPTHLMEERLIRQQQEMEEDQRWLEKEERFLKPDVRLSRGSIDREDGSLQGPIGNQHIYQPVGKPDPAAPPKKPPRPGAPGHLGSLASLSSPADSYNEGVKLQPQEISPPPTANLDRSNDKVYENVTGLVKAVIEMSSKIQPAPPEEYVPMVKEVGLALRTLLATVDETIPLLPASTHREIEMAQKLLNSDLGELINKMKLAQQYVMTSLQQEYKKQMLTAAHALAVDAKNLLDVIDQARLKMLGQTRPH
Sequence of Concanavalin-A (Canavalia ensiformis) (P02866 whole entry, looked up): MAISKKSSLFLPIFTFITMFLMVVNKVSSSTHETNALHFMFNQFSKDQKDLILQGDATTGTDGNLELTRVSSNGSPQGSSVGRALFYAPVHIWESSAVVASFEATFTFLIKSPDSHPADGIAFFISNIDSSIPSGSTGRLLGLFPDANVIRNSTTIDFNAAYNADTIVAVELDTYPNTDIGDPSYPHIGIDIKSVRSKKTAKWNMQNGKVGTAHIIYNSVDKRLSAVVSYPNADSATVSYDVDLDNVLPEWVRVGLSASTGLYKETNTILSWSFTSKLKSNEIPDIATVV
Sequence of Follistatin (Homo sapiens) (P19883 whole entry, looked up): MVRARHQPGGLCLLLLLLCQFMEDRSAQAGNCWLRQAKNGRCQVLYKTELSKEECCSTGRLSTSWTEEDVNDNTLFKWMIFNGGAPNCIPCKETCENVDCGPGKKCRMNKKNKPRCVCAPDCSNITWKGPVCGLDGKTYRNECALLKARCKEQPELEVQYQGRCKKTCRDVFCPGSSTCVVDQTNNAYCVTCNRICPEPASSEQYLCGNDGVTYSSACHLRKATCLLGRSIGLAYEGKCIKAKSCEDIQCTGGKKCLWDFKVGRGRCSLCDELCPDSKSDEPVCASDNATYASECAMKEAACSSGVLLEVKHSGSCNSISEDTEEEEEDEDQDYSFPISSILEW

SMILES | composite z-score [1] | composite Z-score [2] | composite z-score [3] | composite z-score [4] | composite z-score [5] | composite z-score [6] | composite z-score [7] | composite z-score [8] | composite z-score [9] | composite z-score [10] | composite z-score [11] | composite z-score [12] | composite z-score [13] | composite z-score [14] | composite z-score [15] | composite z-score [16] | z-score [17] | composite z-score [18] | composite z-score [19] | z-score [20]
COCCCNC(=O)[C@@]1(C)c2ccccc2C(=O)N(Cc2cc(F)cc(C(F)(F)F)c2)[C@H]1c1ccc(CO)cc1 | -1.33 | 0.0737 (inactive) | -0.336 | -0.126 | 0.74 | 2.01 | 0.346 | 0.0363 | -1.94 | -0.453 | -0.224 | -1.01 | -0.706 | -1.61 | -1.48 | -0.521 | 1.25 | -1.73 | -1.26 | -1.13 (inactive)
C=C[C@H](OC)[C@@H](OC(=O)Nc1ccc(OC)cc1)c1ccc(OC)c(O)c1 | -2.02 | -0.403 (inactive) | -0.374 | -0.181 | 0.633 | -0.844 | 0.0191 | -0.667 | -2.31 | -2.17 | -1.22 | -1.3 | 0.7 | -2.93 | -0.823 | -1.23 | 1.19 | -1.75 | -2.18 | -1.67 (inactive)
CC(C)N1CC=CC23O[C@@H]4/C=C\CCCOC(=O)C4[C@H]2C(=O)N(CCCO)[C@@H]3C1=O (stereo not given in full) | -1.17 | 1.73 (inactive) | -0.249 | -0.125 | 0.962 | -0.0009 | -0.745 | -0.594 | -1.72 | -0.564 | -0.936 | -1.26 | -0.134 | -1.72 | -0.995 | -1.23 | 1.25 | -1.42 | -0.965 | -1.38 (inactive)
C=C(C1=CCN(S(=O)(=O)c2ccc(C)cc2)C1)[C@@H](OC(C)=O)[C@@H]1CCCN1S(=O)(=O)c1ccccc1[N+](=O)[O-] | -1.41 | -0.0256 (inactive) | -0.127 | -0.194 | 0.139 | 0.586 | -0.273 | -0.339 | -0.486 | -1.53 | 0.0491 | 0.128 | 0.137 | -1.38 | -0.273 | -0.343 | 1.7 | -0.0118 | -1.42 | -1.35 (inactive)
CC(CO)N1C(=O)[C@@H]2C3C(=O)OCCC/C=C\[C@H]3OC23C=CCN(Cc2ccccc2)C(=O)[C@@H]13 (stereo not given in full) | -0.656 | -0.427 (inactive) | -0.189 | -0.177 | 0.866 | -0.255 | -0.285 | -0.164 | -1.64 | -2.2 | -1.18 | -1.47 | -0.55 | -1.52 | -0.742 | -0.426 | 0.935 | -0.532 | -1.54 | -1.56 (inactive)
C=C(COC)C(=O)CC[C@@H](OC(=O)c1ccccc1-c1ccccc1C(=O)O)c1cccc(OCCO)c1 | -0.39 | -0.122 (inactive) | -0.15 | -0.154 | 0.713 | 0.19 | -0.402 | -0.296 | 0.192 | 0.375 | -1.24 | -0.533 | -0.508 | -0.661 | 1.27 | 0.866 | 1.46 | 0.299 | -0.478 | -3.64 (inactive)
C=C(COC)/C(=C/C[C@H](OC(C)=O)c1cccc(OCCO)c1)c1cc(C(=O)OC)ccc1OC | -0.169 | 0.211 (inactive) | -0.0414 | -0.0649 | 0.656 | 0.193 | -0.219 | 0.705 | 1.25 | -0.0821 | 0.349 | -0.131 | -0.402 | -0.488 | 1.51 | 1.4 | -0.0205 | 1.72 | -1.08 | -0.727 (inactive)
COCCCNC(=O)[C@@]1(CCS(=O)(=O)c2ccccc2)N=C(c2ccc(OCCCO)cc2)O[C@H]1c1ccccc1CN=[N+]=[N-] | 0.91 | 0.582 (inactive) | 0.448 | 0.0763 | 0.528 | 2.3 | 0.561 | 1.22 | -0.308 | 1.12 | 2.56 | 1.21 | 1.17 | 0.989 | 1.4 | 1.53 | 0.579 | 0.578 | 1.24 | -0.888 (inactive)
C[C@@H](OCc1ccccc1)C1NC(=O)[C@@]23C(=O)N[C@@H](Cc4ccccc4)C2[C@H](C)[C@@]2(C)O[C@H]2C3/C=C/C/C=C\CNC(=O)[C@@H]2CCCN2C1=O (stereo not given in full) | -0.149 | -0.216 (inactive) | -0.0921 | -0.147 | 0.619 | -0.357 | -0.296 | -0.898 | 0.377 | -0.896 | -0.0278 | -0.443 | -0.709 | -0.632 | 0.0944 | 0.166 | 2.49 | 0.0078 | -0.927 | -1.45 (inactive)
CC(=O)NCCCC[C@@H]1NC(=O)[C@@H]2C[C@H](C(=O)O)[C@H](c3cccc(OCCO)c3)N2C1=O | -1.33 | 0.274 (inactive) | -0.126 | -0.146 | 0.276 | 0.348 | 0.0927 | 1.34 | 1.31 | 1.15 | 2 | 1.07 | 0.341 | 0.041 | 1.35 | 1.73 | 1.2 | 1.42 | 0.795 | -1.16 (inactive)
COCCOC(=O)N1C(=O)[C@@]2(c3cc(C#CCNC(N)=O)ccc31)[C@H](c1ccccc1OCCO)N1[C@H](c3ccccc3)[C@H](c3ccccc3)OC(=O)[C@H]1[C@@H]2C(=O)Nc1nc2ccccc2s1 | 0.598 | 0.564 (inactive) | -0.0391 | -0.0817 | 0.439 | 0.862 | 0.292 | 1.12 | 0.0611 | 1.03 | 0.3 | 0.965 | 0.374 | 0.283 | 1.17 | 0.271 | -2.07 | 0.591 | 1.04 | -1.87 (inactive)

Source: PubChem BioAssay
